Screens as filed in PubChem.
Most compounds without a hit are left out; they make up all but 11% or so of the library.
AMA1-RON2 inh – qHTS for Inhibitors of AMA1-RON; Towards Development of Antimalarial Drug Lead: Primary Screen. AID 720542, 2013. Potency, µM (highest dose often 58.2 µM), for the others: top-dose activity change, negative = inhibition, usual class: inhibitors. AlphaScreen AMA1-biotinylated RON2 peptide binding. actives 0.2% (n = 360,000). Plasmodium falciparum AMA1 (3D7) - RON2 peptide interaction;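 note: 0% = vehicle wells and -100% = peptide control; nearly all actives have a fitted effect of over 45% in size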
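AMA1 (3D7) with his tag at 25 nM final met compounds first, then biotinylated RON2 peptide at 25 nM; detection used donor plus acceptor beads, 10 µg/mL apiece, read by AlphaScreen after 30 min at room temperature.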
HCV inh – qHTS Assay for Inhibitors of Hepatitis C Virus (HCV) | Huh7.5.1 HCVcc-Cre infection, luciferase reporter, 44 h | Potency, µM (titrated, usually from 41.8 µM), for inactives: top-dose activity change, negative = inhibition, actives largely listed as inhibitors | actives 3.4% (n = 340,000) | AID 651820, 2012
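HCVcc-Cre virus at an moi near 0.5 was added right after compound to cells cultured 4 h from seeding (1,000 cells/well). Luciferase activity was determined 44 h later, 15 min after substrate addition at RT.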
Pf growth 96h – Primary qHTS for delayed death inhibitors of the malarial parasite plastid, 96 hour incubation. actives 6.9% (n = 320,000). Potency, µM (series often up to 28.7 µM), for inactives: at the highest dose activity change, negative = inhibition, most hits filed as inhibitors. P. falciparum luciferase reporter growth, 96 h. AID 504834, 2011
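Parasite growth measured via integrated firefly luciferase reporter in P. falciparum. Infected erythrocytes at 2% hematocrit, 0.05% parasitemia final were treated 96 hours at 37 C under 5% CO2, and luminescence was read.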
Pf growth 48h – Primary qHTS for delayed death inhibitors of the malarial parasite plastid, 48 hour incubation; P. falciparum luciferase growth in erythrocytes, 48 h; Potency, µM (highest dose often 28.7 µM), without a hit: at the highest dose activity change, negative = inhibition, most hits filed as inhibitors; actives 5.9% (n = 310,000); AID 504832, 2011
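Luciferase-expressing parasites in RBCs, 2% Hct / 0.1% parasitemia final; RPMI 1640 + 0.5% Albumax; 37 C, 5% CO2, one generation; luminescence read-out, lower signal = inhibition.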
* hit, by the source's call; ? = inconclusive; / = not tested or not shown; [ ] = another dose, or the depositor's remark. Calls come from the whole dose curve; as a rule, active = well fitted curve in the direction sought with a large enough effect; inconclusive = small, poorly fitted or top-dose-only effect, or another doubt; inactive = no such curve, though single readings can be large; an effect the other way counts as inactive or inconclusive. Unless noted, % is set by controls: 0 for no effect and ±100 for the full control effect; potency is the fitted concentration of half-maximal effect.

SMILES	AMA1-RON2 inh	HCV inh	Pf growth 96h	Pf growth 48h
COCC(=O)N/N=C(\C)CC(=O)NCc1ccco1	13%	19%	?	-13%
CC(=O)N1CCCc2cc(S(=O)(=O)N(C)Cc3ccccc3)ccc21	0%	35µM*	?	-16%
Cc1cc(C)n(-c2nnc(N3CCN(c4ccc(F)cc4)CC3)nn2)n1	-6%	-11%	0.37µM*	?
CCc1nnc(NS(=O)(=O)c2ccc(NC(=O)c3cccc(OC)c3)cc2)s1	1%	15%	2%	1%
COc1ccccc1CNC(=O)COC(=O)c1cccc(-n2cnnn2)c1	12%	-29%	0%	-20%
CCc1cccc(Nc2c([N+](=O)[O-])cc(C(=O)N3CC(=O)Nc4ccccc43)cc2[N+](=O)[O-])c1	?	14µM*	?	?
COc1cc([N+](=O)[O-])cc2sc(NC(=O)c3c(F)cccc3F)nc12	7%	1%	84%	93%
COc1ccc(-c2nnc(SCC(=O)O)n2Cc2ccccc2)cc1	-11%	11%	7.4µM*	6%
Cc1oc2c(c1C(=O)N1CCC(C)CC1)C(=O)c1ccccc1C2=O	-6%	?	0.093µM*	0.23µM*
Cc1ccc(C)c(OCc2cc(C(=O)N3CCN(c4ccccc4C)CC3C)no2)c1 (stereo not given)	0%	?	12µM*	6%
O=C(Cc1ccccc1)Nc1nc2ccccc2[nH]1	42%	11%	/	58%
CS(=O)(=O)Nc1ccc(C2=NN(S(C)(=O)=O)C(c3ccc4c(c3)OCO4)C2)cc1 (stereo not given)	-4%	1%	2.9µM*	148%
COc1ccccc1N1CCN(CCCNC(=O)Nc2ccccc2)CC1	-13%	-21%	?	12µM*
Cc1cc(C(=O)Nc2ccc(Br)cc2F)n(-c2ccccc2)n1	8%	-5%	6%	9%[0.00184 µM]
CN(CC(=O)Nc1cccc2ccccc12)C(=O)/C=C/c1cccs1	34%	33%	43%	16%
COc1ccc(C(C)=O)cc1CSc1nc2ccccc2c(=O)n1-c1ccccc1C	-12%	?	2.3µM*	12µM*
CN1CCN(C(=O)CN2C(=O)COc3ccc(S(=O)(=O)N4CCOCC4)cc32)CC1	-3%	16%	5.2µM*	-1%
CCC(=O)N/N=C(\C)CC(=O)Nc1ccc2c(c1)OCCO2	27%	?	-18%	-1%
CCc1ccc(CN2CCC(Oc3ccc(C(=O)N4CCCC4)cc3)CC2)cc1	-7%	?	?	9.3µM*
Cn1ccsc1=NC(=O)c1cccc(C#N)c1	13%	-10%	37%	39%
COc1cccc(NC(=O)N2CCCC2C(=O)NCc2ccccc2F)c1 (stereo not given)	1%	1%	10µM*	15%
O=C(c1cccc(F)c1)N1CCN(C(=O)C2CC2)CC1	19%	17%	0.33µM*	-3%
COC(=O)c1ccc(C(=O)OC)c(NC(=S)N2CCN(c3ccccn3)CC2)c1	-12%	-2%	?	?
COc1ccccc1N1CCN(C(=O)[C@@H]2CCCN2C2=NS(=O)(=O)c3ccccc32)CC1	11%	/	/	/
O=C(CNc1cccc(S(=O)(=O)N2CCCC2)c1)Nc1cccc(Br)c1	-6%	?	4.1µM*	5.2µM*
SMILES	AMA1-RON2 inh	HCV inh	Pf growth 96h	Pf growth 48h
CCCNC(=O)c1ccc2c(=O)c(O)c(-c3ccc(C)cc3)[nH]c2c1	100%	-20%[8.37 µM]	?	?
COCCOC(=O)C1=C(C)N(c2ccccc2)C(=S)NC1c1ccccc1C(F)(F)F (stereo not given)	25%	5%	?	-20%
Cc1noc(C)c1NC(=O)Nc1ccc2c(c1)C(=O)N([C@H](C)CO)C[C@H](C)[C@H](CN(C)C)O2	-1%	4%	/	/
Cc1ccc(C(=O)NC(=S)NCCCN2CCOCC2)cc1	-23%	-2%	17%	33%
NNC(=O)c1c[nH]c2ccc(OCc3ccccc3)cc12	17%	7%	/	/
CC1=C(C(=O)OC2CCCC2)C(c2coc3ccccc3c2=O)C2=C(CCCC2=O)N1 (stereo not given)	5%	9%	5%	?
CC(C)C(=O)NC(=S)Nc1ccccc1N1CCN(C(=O)c2ccc(Cl)cc2)CC1	0%	3%	-28%	1.5µM*
COc1cc2ccccc2cc1C(=O)N1CC(C)OC(C)C1 (stereo not given)	0%	22%	/	/
COc1ccc(C2CC(=O)C(C=NCCCN3CCOCC3)=C(O)C2)cc1 (stereo not given)	5%	7%	3.3µM*	11%
O=C(CCN1C(=O)/C(=C\c2ccccc2Cl)SC1=S)N1CCN(c2ccccc2)CC1	-8%	19%	?	36%
COc1ccc(-c2cc(C(=O)Nc3ccc(S(=O)(=O)Nc4onc(C)c4C)cc3)c3ccccc3n2)cc1	-15%	35%	?	12µM*
O=C(NCC1CCCO1)c1cc([N+](=O)[O-])ccc1N1CCC(Cc2ccccc2)CC1 (stereo not given)	-4%	-26%	?	12µM*
Cc1occc1-c1nnc(SCC(=O)NCCc2ccccc2)n1C(C)c1ccccc1 (stereo not given)	0%	-22%	8.3µM*	?
Cc1cc(Cl)ccc1NC(=O)CN1CCN(C(=O)c2ccco2)CC1	-13%	10%	-7%	10µM*
CCS(=O)(=O)CCSc1nc2ccccc2s1	-2%	9%	/	27%
NC(=O)NC(=O)C[n+]1cccc(/C=N/O)c1	14%	9%	10µM*	0%
CCCCC(=O)NC1(C(F)(F)F)NC(=O)N(Cc2ccccc2)C1=O (stereo not given)	8%	1%	?	6%
COCCn1c(SCC(=O)NC2CCCC2)nnc1C(C)C	3%	3%	10%	10%
CCOC(=O)c1sc(NC(=O)CN(CC(C)C)CC(C)C)c(C(=O)OCC)c1C	4%	-5%	/	2.3µM*
CC(C)(C)C(CN1CCCC1)OC(=O)c1ccccc1 (stereo not given)	14%	0%	-74%	13%
CN(C)C(=O)COc1ncnc2scc(-c3ccc(F)cc3)c12	0%	0%	17%	?
CC(NC(=O)C(=O)NCCN1CCN(C(=O)c2ccc([N+](=O)[O-])cc2)CC1)c1ccccc1 (stereo not given)	8%	-17%	13%	?
